Here are results for 5 compounds from PubChem BioAssay.

Assay [1] is described as follows: E. coli DRC41 culture turbidity changes, primary screen, E. coli filamentation inducer project, strain DRC41, OD650, 48 h (AID 1152).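 Note: E. coli MC1000 strain DRC41 lacking acrAB efflux pump and sulA.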 The settings on record: E. coli DRC41 (acrAB sulA), higher = more signal, called active from +8 up or from −8 down.
Assay [2] can be described thus: small-molecule binders of probe aLefty1, primary screen, biochemical, small-molecule microarray, 635/667 nm fluorescence (AID 1153).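 Note: score merges spot fluorescence with signal-to-noise ratio from the scanned slide images.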 The settings on record: higher = more signal.
The nature of assay [3]: PSAC antagonists in infected red cells, primary screen, cell-based, P. falciparum Indochina, OD700, 1 h (AID 1154). The settings on record: P. falciparum Indochina infected RBC osmotic lysis, higher = more signal, called active from +8 up or from −8 down.
Assay [4] in a line: PSAC antagonists in infected red cells, primary screen, cell-based, P. falciparum Indochina, OD700, 2 h (AID 1155).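 Note: lysis reports solute entry through the parasite surface anion channel PSAC; channel blockers reduce lysis of infected cells.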 The settings on record: P. falciparum Indochina infected erythrocytes, osmotic lysis OD700; higher = more signal, called active from +8 up or from −8 down.
A short description of assay [5]: osmotic lysis modulators in infected erythrocytes, primary screen, PSAC antagonist project, cell-based, P. falciparum Indochina, OD700, 3 h (AID 1156). As to conditions: higher = more signal, called active from +8 up or from −8 down.
Assay [6] is described as follows: PSAC antagonists in infected red cells, primary screen, cell-based, P. falciparum Indochina, OD700, 18 h (AID 1157). As to conditions: P. falciparum Indochina infected erythrocytes, osmotic lysis OD700, 18 h; higher = more signal, called active from +8 up or from −8 down.
The nature of assay [7]: modulators of S6 phosphorylation in cells, primary screen, cell-based, A549, cytoblot, luminescence, serum-stimulated (AID 1158).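 Note: serum-stimulated A549 lung adenocarcinoma cells; signal is phosphorylated S6 detected by cytoblot immunostaining with HRP secondary.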 The settings on record: A549 phospho-S6 cytoblot, 5 h, higher = more signal.
Assay [8] has as its target NADPH oxidase 2 (Homo sapiens) (UniProt P04839). Description: NOX2-dependent H2O2 signal modulators, primary screen, NOX inhibitor project, cell-based, HEK293-NOX2, PMA-stimulated, Amplex Red fluorescence (AID 1159). Note: test concentration not given here. The settings on record: 45 min, higher = more signal, called active from +8 up or from −8 down.
The target in assay [9] is NADPH oxidase 4 (Homo sapiens) (UniProt Q9NPH5). As to the kind of experiment: NOX4-dependent H2O2 signal modulators, primary screen, NOX inhibitor project, cell-based, HEK293-NOX4, tetracycline-induced, Amplex Red fluorescence (AID 1160). The settings on record: 45 min, higher = more signal, called active from +8 up or from −8 down.
For assay [10], the target named is NADPH oxidase 5 (Homo sapiens) (UniProt Q96PH1). Description: NOX5-dependent H2O2 signal modulators, primary screen, NOX inhibitor project, cell-based, HEK293-NOX5, Amplex Red fluorescence (AID 1161). The settings on record: HEK293-NOX5, ionomycin, 45 min, higher = more signal.
A short description of assay [11]: A549 cell viability effects, profiling panel, calcein-AM fluorescence, 48 h, basal (AID 1162). Note: test concentration not given here. The settings on record: higher = more signal.
Assay [12] in a line: adipocyte viability effects, profiling panel, cell-based, 3T3-L1 adipocytes, calcein-AM fluorescence, 48 h, basal (AID 1163). Note: test concentration not given here. The settings on record: 3T3-L1 adipocytes viability, higher = more signal.
Assay [13] in a line: HepG2 cell viability effects, profiling panel, calcein-AM fluorescence, 48 h, basal (AID 1164). Note: test concentration not given here. The settings on record: higher = more signal.
The nature of assay [14]: MM1S cell viability effects, profiling panel, calcein-AM fluorescence, 48 h, basal (AID 1165).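 Note: viability of MM1S multiple myeloma cells under basal unstimulated conditions; test concentration not given here.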 The settings on record: higher = more signal.
Assay [15] is described as follows: basal RPMI8226 viability, no added stimulus, profiling panel, cell-based, calcein-AM fluorescence, 48 h, PK04 Diversity Set (AID 1166).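 Note: cells grown under basal conditions without added stimulus; test concentration not given here.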 The settings on record: RPMI8226 myeloma viability, higher = more signal.
Assay [16] in a line: basal HepG2 mitochondrial membrane potential changes, profiling panel, cell-based, JC-1 fluorescence, 24 h, 100 nL compound (AID 1167). Note: test concentration not given here. As to conditions: higher = more signal.
A short description of assay [17]: basal 3T3-L1 adipocyte mitochondrial potential changes, profiling panel, cell-based, JC-1 fluorescence, 3T3-L1 adipocytes, 24 h, 100 nL compound (AID 1168). Note: test concentration not given here. The settings on record: JC-1 mitochondrial fluorescence, higher = more signal, called active from +8 up or from −8 down.
A short description of assay [18]: basal RPMI8226 mitochondrial membrane potential changes, profiling panel, cell-based, JC-1 fluorescence, 24 h, 100 nL compound (AID 1169). Note: test concentration not given here. The settings on record: RPMI8226 myeloma, JC-1 mitochondrial potential fluorescence, higher = more signal.
Assay [19] in a line: basal MM1S mitochondrial membrane potential changes, profiling panel, cell-based, JC-1 fluorescence, 24 h, 100 nL compound (AID 1170). Note: test concentration not given here. As to conditions: higher = more signal.
Assay [20] in a line: A549 lung cancer cell viability effects, profiling panel, resazurin fluorescence, 24 h, PK04 Diversity Set (AID 1171). Note: test concentration not given here. As to conditions: higher = more signal, called active from +8 up or from −8 down. (Resazurin is reduced to fluorescent resorufin, in cell work by metabolically active cells.)

The source made the active and inactive calls.

Sequence of NADPH oxidase 5 (Homo sapiens) (Q96PH1 whole entry, looked up): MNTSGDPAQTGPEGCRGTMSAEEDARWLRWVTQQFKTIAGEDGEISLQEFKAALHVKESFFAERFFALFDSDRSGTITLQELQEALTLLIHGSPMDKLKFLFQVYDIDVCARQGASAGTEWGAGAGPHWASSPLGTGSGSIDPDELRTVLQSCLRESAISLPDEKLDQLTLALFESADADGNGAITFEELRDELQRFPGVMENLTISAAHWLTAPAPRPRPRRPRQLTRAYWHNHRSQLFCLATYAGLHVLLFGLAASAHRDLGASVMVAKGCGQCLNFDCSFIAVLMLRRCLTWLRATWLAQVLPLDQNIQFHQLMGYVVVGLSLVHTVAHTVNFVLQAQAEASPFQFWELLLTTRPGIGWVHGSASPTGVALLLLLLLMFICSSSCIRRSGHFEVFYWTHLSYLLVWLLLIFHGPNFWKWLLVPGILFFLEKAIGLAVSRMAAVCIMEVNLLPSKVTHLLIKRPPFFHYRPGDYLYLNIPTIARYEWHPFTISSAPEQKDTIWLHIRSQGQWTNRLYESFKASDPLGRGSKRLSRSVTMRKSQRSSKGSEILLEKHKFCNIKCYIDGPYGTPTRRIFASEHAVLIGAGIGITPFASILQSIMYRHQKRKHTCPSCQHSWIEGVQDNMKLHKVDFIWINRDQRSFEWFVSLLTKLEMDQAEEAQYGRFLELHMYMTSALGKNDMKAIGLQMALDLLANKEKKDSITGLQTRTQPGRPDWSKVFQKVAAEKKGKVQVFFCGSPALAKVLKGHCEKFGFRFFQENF
Sequence of NADPH oxidase 2 (Homo sapiens) (P04839 whole entry, looked up): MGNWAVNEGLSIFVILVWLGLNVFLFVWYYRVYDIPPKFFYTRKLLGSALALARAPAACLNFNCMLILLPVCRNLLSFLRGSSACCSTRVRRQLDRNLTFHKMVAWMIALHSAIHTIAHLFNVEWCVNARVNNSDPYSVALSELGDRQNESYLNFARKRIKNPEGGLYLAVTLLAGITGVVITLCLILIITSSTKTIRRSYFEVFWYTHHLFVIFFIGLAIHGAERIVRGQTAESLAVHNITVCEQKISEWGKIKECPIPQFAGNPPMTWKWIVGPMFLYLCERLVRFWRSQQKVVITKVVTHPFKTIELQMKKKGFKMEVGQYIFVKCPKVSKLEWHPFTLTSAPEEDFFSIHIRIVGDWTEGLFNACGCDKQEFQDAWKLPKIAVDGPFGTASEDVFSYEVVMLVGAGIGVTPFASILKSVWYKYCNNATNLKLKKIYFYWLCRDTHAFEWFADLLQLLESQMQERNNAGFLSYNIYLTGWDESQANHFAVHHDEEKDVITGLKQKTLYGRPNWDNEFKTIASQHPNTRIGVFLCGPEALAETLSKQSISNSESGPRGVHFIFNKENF
Sequence of NADPH oxidase 4 (Homo sapiens) (Q9NPH5 whole entry, looked up): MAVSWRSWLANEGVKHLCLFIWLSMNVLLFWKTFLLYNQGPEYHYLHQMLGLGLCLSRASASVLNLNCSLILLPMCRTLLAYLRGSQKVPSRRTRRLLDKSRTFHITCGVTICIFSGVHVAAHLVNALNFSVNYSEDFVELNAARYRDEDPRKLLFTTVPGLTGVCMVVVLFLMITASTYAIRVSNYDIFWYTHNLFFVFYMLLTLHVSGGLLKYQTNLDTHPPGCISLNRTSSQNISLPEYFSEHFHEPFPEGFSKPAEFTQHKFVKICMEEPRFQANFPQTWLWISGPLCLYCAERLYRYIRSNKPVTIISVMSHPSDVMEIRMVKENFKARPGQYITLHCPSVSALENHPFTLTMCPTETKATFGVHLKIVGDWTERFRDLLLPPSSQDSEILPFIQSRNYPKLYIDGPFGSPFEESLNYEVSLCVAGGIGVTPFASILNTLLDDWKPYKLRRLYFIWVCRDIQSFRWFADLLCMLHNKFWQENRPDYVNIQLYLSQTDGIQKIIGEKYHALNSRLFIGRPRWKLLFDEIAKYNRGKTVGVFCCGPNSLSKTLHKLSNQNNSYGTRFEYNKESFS

In the case of `C#C[C@H](O[Si](C#CCCCCCC)(C(C)C)C(C)C)c1ccccc1`, the z-score is 0.79 (inactive) in assay [1]; 0.486 (inactive) in assay [3]; -0.227 (inactive) in assay [4]; -0.177 (inactive) in assay [5]; 0.433 (inactive) in assay [6]; 0.482 in assay [7]. Besides, the z-score in [8] is -1.09 (inactive); in [9] it was -0.782 (inactive); in assay [10], -1.97; in assay [11], 0.303; in [12], 0.102; in [13] it was -0.616. For the same compound, the z-score in assay [14] is 0.665; in [15] it was 0.528; in [16], 0.0244; in [17], -0.324 (inactive); in assay [18], 0.179; in assay [19], -0.772. Moreover, in assay [20], the z-score is 0.815 (inactive). The composite z-score in [2] is -0.468.
As for `O=C(NCc1ccccc1)[C@@H]1c2ccccc2C(=O)N(C2CCCCC2)[C@H]1c1ccc(CO)cc1`, the z-score is -0.246 (inactive) in [1]; 2.67 (inactive) in [3]; 0.0744 (inactive) in [4]; 0.473 (inactive) in assay [5]; 0.475 (inactive) in [6]; -0.127 in [7]. Besides, the z-score in assay [8] is -0.245 (inactive); in assay [9] it was 0.684 (inactive); in assay [10] it was 0.725; in assay [11], 1.53; in assay [12] it was -0.116; in assay [13], 1.54. Also, the z-score in assay [14] is 0.499; in [15], -0.0572; in assay [16], 2.46; in assay [17], 0.401 (inactive); in [18] it was 0.739; in assay [19], -0.531. In [20], the z-score was -0.222 (inactive). In [2], the composite z-score was -0.458.
As for `O=C1O[C@H](c2ccccc2)[C@H](c2ccccc2)N2[C@H]1[C@@H](C(=O)N1CCCCCCC1)[C@]1(C(=O)Nc3ccc(C#CC4=CCCCC4)cc31)[C@H]2c1ccc(O)cc1`, the z-score in [1] is -0.306 (inactive); in [3] it was 0.123 (inactive); in [4], -0.131 (inactive); in [5] it was 0.0311 (inactive); in assay [6], 0.482 (inactive); in [7], -0.0408. Besides, the z-score in [8] is 0.855 (inactive); in assay [9], 0.494 (inactive); in assay [10] it was 0.322; in [11] it was -0.674; in [12], 1.01; in [13] it was -0.0827. The z-score in assay [14] was -0.181; in [15], -0.773; in [16] it was -1.28; in [17] it was 0.634 (inactive); in [18], -0.179; in [19], -1.28. For the same compound, the z-score in assay [20] was 0.327 (inactive). In assay [2], the composite z-score turned out to be 3.07.
As for `O=C1O[C@H](c2ccccc2)[C@H](c2ccccc2)N2[C@H]1[C@@H](C(=O)NC[C@H](O)c1ccccc1)[C@]1(C(=O)Nc3ccc(C#CC4=CCCCC4)cc31)[C@H]2c1ccc(O)cc1`, the z-score in [1] is 1.8 (inactive); in [3], 1.35 (inactive); in assay [4], 0.393 (inactive); in assay [5], -0.693 (inactive); in [6] it was -0.521 (inactive); in [7], 1.98. In addition, the z-score in assay [8] was 2.08 (inactive); in assay [9] it was 0.754 (inactive); in assay [10], -0.0561; in assay [11], -1.06; in assay [12] it was 1.72; in assay [13], -1.25. The z-score in assay [14] was -3.18; in [15], -3.47; in assay [16], -2.78; in assay [17], -0.683 (inactive); in assay [18], -0.87; in assay [19], -0.544. The z-score in [20] is 0.237 (inactive). Further, in assay [2], the composite z-score was -0.0418.
As to `CC(C)N1C(=O)c2ccccc2[C@](C)(C(=O)NC2CC2)[C@@H]1c1ccc(CO)cc1`, the z-score in assay [1] was 0.897 (inactive); in assay [3] it was 0.838 (inactive); in [4] it was 0.122 (inactive); in assay [5], -0.173 (inactive); in [6], 0.475 (inactive); in [7], -0.0085. The z-score in [8] was -0.987 (inactive); in [9], -0.354 (inactive); in assay [10], -0.547; in assay [11], -0.778; in assay [12], -0.415; in assay [13], 0.176. Besides, the z-score in assay [14] was 0.0418; in [15] it was 0.27; in assay [16] it was 1.57; in assay [17] it was 0.343 (inactive); in assay [18] it was 0.747; in [19], -0.847. The z-score in assay [20] was 0.688 (inactive). For the same compound, the composite z-score in assay [2] was determined as 0.0451.
